HCV inh = blocks hepatitis C virus; AID 651820; 340,000 compounds, 3.4% hits; Potency, µM (doses to about 41.8 µM), for the others: at the top dose activity change, negative = inhibition, actives largely listed as inhibitors; Huh7.5.1 HCVcc-Cre infection, luciferase reporter, 44 h; note: % is set by controls: 0 for no effect and ±100 for the full control effect
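Reporter virus HCVcc-Cre (~0.5 moi) infects cells exposed to compound; seeding density 1,000 cells/well with 4 h settling beforehand. Luminescence, 15 sec read, taken 44 h post-infection following a 15 min RT substrate incubation.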
Pf growth 96h = P. falciparum growth inhibition at 96 hour, primary screen for plastid delayed-death inhibitors; P. falciparum luciferase reporter growth, 96 h; Potency, µM (titrated, usually from 28.7 µM), for inactives: at the top dose activity change, negative = inhibition, hits mostly inhibitors; 320,000 compounds, 6.9% hits; AID 504834; note: % is set by controls: 0 for no effect and ±100 for the full control effect
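Delayed-death screen, second-generation endpoint: infected erythrocytes, 2% hematocrit, 0.05% parasitemia final; 96 hours at 37 C, 5% CO2; luciferase detection reagent; luminescence decrease equals reduced growth.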
SARS PLpro yeast = inhibitors of SARS-CoV papain-like protease in yeast; S. cerevisiae expressing SARS-CoV PLpro, growth rescue; Potency, µM (titrated, usually from 32.9 µM), without a hit: at the highest dose activity, positive = growth rescue, hits mostly activators; 330,000 compounds, 0.19% hits; AID 485353; calls by dose curve; note: 0% is about no effect; nearly all actives have a fitted effect of over 55% in size
Pf growth 48h = P. falciparum growth inhibition at 48 hours (one generation) | P. falciparum luciferase growth in erythrocytes, 48 h | Potency, µM (series often up to 28.7 µM), without a hit: at the highest dose activity change, negative = inhibition, usual class: inhibitors | 310,000 compounds, 5.9% hits; note: % is set by controls: 0 for no effect and ±100 for the full control effect
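Here the parasites carry a stable luciferase gene and grow inside erythrocytes in Albumax-based RPMI medium with compound for one erythrocytic cycle. Activity is scored as loss of luminescent signal.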
AMA1 RON2 block = AMA1-RON2 (P. falciparum) interaction inhibition | 360,000 compounds, 0.2% hits | Potency, µM (titrated, usually from 58.2 µM), for inactives: at the highest dose activity change, negative = inhibition, actives largely listed as inhibitors | AlphaScreen AMA1-biotinylated RON2 peptide binding;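 note: 0% = vehicle wells and -100% = peptide control; nearly all actives have a fitted effect of over 45% in size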
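AMA1 (3D7) with his tag at 25 nM final met compounds first, then biotinylated RON2 peptide at 25 nM; detection used donor plus acceptor beads, 10 µg/mL apiece, read by AlphaScreen after 30 min at room temperature.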
NS1 function inh = blocks influenza NS1 protein function; Potency, µM (top dose mostly 46.1 µM), for inactives: top-dose activity, positive = more growth; 270,000 compounds, 0.4% hits; AID 2326; calls by dose curve; note: actives are rising curves; nearly all actives have a fitted effect of over 50% in size
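A cell-based growth assay was used: compounds that relieve NS1-induced slow growth of budding yeast raise OD600. Assay medium was yeast nitrogen base with ammonium sulphate and -URA supplement, pH 6.0, with 2% galactose.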
An asterisk follows results filed as active; u = inconclusive; x = no result shown; [ ] = remark or other dose. Shown are actives, neighbours in structure and some others; about 12% of the full set was active somewhere. Unless noted, calls come from the whole dose curve; as a rule, active = well fitted curve in the direction sought with a large enough effect; inconclusive = small, poorly fitted or top-dose-only effect, or another doubt; inactive = no such curve, though single readings can be large; an effect the other way counts as inactive or inconclusive. Potency is the fitted concentration of half-maximal effect.

SMILES	HCV inh	Pf growth 96h	SARS PLpro yeast	Pf growth 48h	AMA1 RON2 block	NS1 function inh
Cc1ccc2[nH]c3c(=O)n(CC(=O)N4CCN(C)CC4)ncc3c2c1	-6%	7.4µM*	x	45%	-7%	1%
O=C(NCc1ccco1)/C(=C/c1cccc(C(F)(F)F)c1)c1nc2ccccc2[nH]1	16µM*	u	-12%	u	34%	2%
C[C@@H](NC(=O)c1nc[nH]c1C(=O)NCC(=O)OCc1ccccc1)c1ccccc1	16%	120%	8%	36%	155%	6%
CC(=O)Nc1ccc(C(=O)N/N=C/c2cccnc2)cc1	3%	3.7µM*	1%	0%	59%	7%
CC1=NN(c2ccc(C)cc2)C(=O)/C1=C\C=C\c1ccccc1	8%	u	-6%	13µM*	u	8%
CC(C)c1nc2oc3c(NCCO)ncnc3c2c2c1COC(C)(C)C2	8%	u	-1%	-7%	-9%	-43%
O=C(Nc1ccc2c(c1)oc1ccccc12)c1ccc(Br)o1	18µM*	-27%	-12%	x	-4%	-22%
Cc1ccc(S(=O)(=O)Oc2ccc(C3C4=C(CCCC4=O)N(CCC(=O)O)C4=C3C(=O)CCC4)cc2Cl)cc1	13%	3.3µM*	-5%	3.3µM*	10%	23%
Cc1ccc(CSc2nc3ccccc3c(=O)n2Cc2ccco2)cc1	-13%	9.3µM*	-14%	13µM*	-19%	3%
O=C(CCSc1ccc(Cl)cc1)N1CCCCCC1	8%	1µM*	4%	143%	6%	-17%
COc1ccc(S(=O)(=O)N2CCCCC2)cc1NC(=O)c1cncc(Br)c1	18%	-19%	-4%	-29%	5%	x
CCCn1c(NC(=O)c2ccc(Cl)c(S(=O)(=O)N3CCCC3)c2)nc2ccccc21	2.5µM*	5.2µM*	11%	5.9µM*	81%	14%
CC(C)(C)OC(=O)N1CCC[C@H]1C(=O)O	30%	8%	11%	37%	15%	1%
COc1cccc(CN2CCN(C3CCN(c4cccc(C)c4C)CC3)CC2CCO)c1 (stereo not given)	11µM*	19%	-1%	u	-7%	-4%
Cc1cccc(C(=O)N[C@@H]2c3ccccc3C[C@@H]2O)n1	7%	x	x	x	-4%	x
COc1cccc(/C=C2\NC(=O)NC2=O)c1O	11%	0.93µM*	0%	76%	-9%	0%
COc1ccc2nc(Nc3nc(CSc4nnnn4-c4ccccc4)cc(=O)[nH]3)nc(C)c2c1	u	u	-1%	x	-3%	-4%
CCC(=O)Nc1ccc(S(=O)(=O)N2CCC(c3nc4ccccc4[nH]3)CC2)cc1	14%	u	-4%	u	-1%	x
C[C@H]1[C@H](C)CC[C@]2(C)CC[C@]3(C)C(=CC[C@@H]4[C@@]5(C)CC[C@@H](O)[C@](C)(C(=O)O)[C@@H]5CC[C@]43C)[C@H]12	x	13µM*	1%	u	x	-7%
COc1ccc(CNC(=O)c2ccccc2NC(=O)C2=CSCCO2)c(OC)c1	u	u	0%	u	-9%	-3%
C=CCn1c(N)cc(=O)nc1SC(C)C(=O)Nc1ccc(C(=O)OCC)cc1 (stereo not given)	26%	15%	0%	4.1µM*	6%	0%
C=CCN1C(=O)c2ccc(C(=O)N3CCN(S(=O)(=O)c4cccc(Cl)c4)CC3)cc2C1=O	-5%	13µM*	u	10µM*	6%	7%
CCCCC[C@@H]1[C@H]2[C@H]3C(=O)N(c4ccccc4)C(=O)[C@H]3CC(=O)[C@H]2[C@H](c2ccccc2)N1S(=O)(=O)c1ccc(C)cc1	x	x	x	x	17%	x
CCCc1nc2oc3c(OC)ncnc3c2c2c1COC(C)(C)C2	u	6.6µM*	2%	x	-2%	0%
N#C/C(=C\Nc1ccccn1)C(=O)c1ccco1	x	x	x	x	x	3%
SMILES	HCV inh	Pf growth 96h	SARS PLpro yeast	Pf growth 48h	AMA1 RON2 block	NS1 function inh
COc1ccc2nc3cc(Cl)ccc3c(Nc3cc(C(C)C)c(O)cc3C)c2c1	11µM*	0.066µM*	-6%	0.021µM*	16µM*	-43%
CN1CCC(N(C)S(=O)(=O)c2ccc(NC(=O)COc3ccc(Cl)cc3)cc2)CC1	13µM*	4.1µM*	0%	8.3µM*	-5%	x
O=C(Nc1ccccc1)c1ccccc1OCC(O)CN1C(=O)c2ccccc2S1(=O)=O (stereo not given)	5%	14%	-2%	-10%	6%	-34%
CN1CCN(C(=O)CCC(=O)NCc2ccc(F)cc2)CC1	5%	-29%	0%	-4%	3%	24%
CC(=O)N(C)c1nc(N)n(-c2ccccc2)n1	13%	13%	0%	37%	10%	5%
O=C(/C=C/c1cccnc1)c1ccc([N+](=O)[O-])cc1	20%	5%	-20%	1%	-15%	-7%
CCCN(CCC)c1nc(-c2ccccn2)nc2ccccc12	u	0.33µM*	-5%	0.83µM*	33%	-83%
O=S(=O)(NC1CCN(S(=O)(=O)c2c(F)cccc2F)CC1)c1ccc2c(c1)OCCO2	x	x	-1%	x	x	x
CCOC(=O)CC1=CCc2c1ccc(OC)c2OC	-19%	x	x	x	12%	x
CCOC(=O)c1ccc(NC(=O)CSc2nc3c(c(=O)n2CC)SC(C)C3)cc1 (stereo not given)	u	9.3µM*	-20%	10µM*	-16%	-50%
C[C@H](CO)N1C[C@H](C)[C@H](CN(C)C(=O)c2ccccc2)OCc2ccccc2-c2c(n(C)c3ccccc23)C1=O	x	x	x	x	-6%	x
O=c1c(Oc2ccccc2)coc2cc(O)cc(O)c12	-9%	x	x	x	-10%	x
CN(c1ccc(OC(=O)CN2C(=O)NC3(CCCC3)C2=O)cc1)S(=O)(=O)c1ccccc1	35%	24%	1%	18%	27%	x
COc1nc(Nc2ccccc2F)nc(OC)n1	15%	11%	2%	19%	11%	-5%
Cc1cccc(-c2nnc(-c3cccc(NC(=O)Cc4cccs4)c3)o2)c1	u	10µM*	-4%	u	5%	-30%
O=C(Nc1ccc(Cl)c(S(=O)(=O)N2CCCCC2)c1)c1ccco1	-14%	u	-3%	u	-8%	x
Cc1ccc(C(=O)NCC(c2ccc(F)cc2)N2CCOCC2)cc1 (stereo not given)	2%	-1%	0%	18%	7%	5%
COc1ccc2c(c1)S(=O)(=O)c1ccccc1N2	-5%	30%	-5%	14%	-10%	1%

Compound activity: PubChem, National Center for Advancing Translational Sciences (NCATS)
